“And” between values parts separate entries of the source, which are not always exact repeats. Identical values can stand only once. Out of some 320,000 compounds screened, about 2,100 (0.66%) were called active. Not shown: some 53% with an inconclusive outcome. Calls come from the whole dose curve; as a rule, active = well fitted inhibition curve with a large enough effect in the signal ratio, with a control signal flat (not every such curve was filed as active); inconclusive = small, poorly fitted or top-dose-only effect, or effect the other way, or a change in a side signal; inactive = flat fitted curve, though single readings scatter; the % refers to the signal ratio. The full list was thinned out, with actives kept by preference.
Test: qHTS Assay for Lipid Storage Modulators in Drosophila S3 Cells;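 for cell number change: cells counted by Cell Tracker Red CMTPX staining in the red channel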
Conditions: BODIPY lipid droplet fluorescence, 18-24 h, cells fed with added oleic acid; cell number change: measured here: cell count max response; series mostly up to 46.1 µM
Summary of the method: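 Drosophila S3 cells got compounds at several concentrations plus oleic acid (400 uM solution). Laser-scanning cytometry with 488 nm excitation read lipid droplets at 500-530 nm and cells at 575-640 nm. Percent activity was relative to 20 uM Triacsin C.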
Potency is the fitted concentration of half-maximal effect.

Structure (SMILES) | Potency | cell number change
CCOc1ccc(S(=O)(=O)Nc2cccc(C(=O)N3CCN(c4ccc(OC)cc4)CC3)c2)cc1 | inactive | -10.3%
O=C(/C=C/c1cccc([N+](=O)[O-])c1)NCCN1C(=O)S/C(=C\c2ccc(F)cc2)C1=O | inactive | 13.9%
Cc1ccc2sc(NC(=O)CN3C(=O)c4ccccc4C3=O)nc2c1C | inactive | -0.832%
O=c1[nH]cnc2scc(-c3ccccc3)c12 | inactive | -0.547%
Cc1cccc(C2c3[nH]c4ccccc4c3CCN2Cc2cccn2-c2ncccn2)c1 (centres undefined) | inactive | -27.2%
Cc1ccc(S(=O)(=O)N2CCOCC2)cc1NC(=O)COC(=O)CNC(=O)c1ccccc1 | inactive | 5.41%
Cc1cc2n(n1)SC(Nc1cc(Cl)ccc1Cl)N2 (centres undefined) | inactive | -3.68%
Cc1cc(=O)[nH]c(SCC(=O)N2CCCCC2)n1 | inactive | 4.95%
O=C(NCCN1CCCCC1)Nc1cccc(F)c1 | inactive | -5.7%
O=C(NCC(c1ccccc1Cl)N1CCCC1)C1CCN(C(=O)Nc2ccccc2)CC1 (centres undefined) | 6.51 µM (active) | -29.1%
Cc1ccc(C(C)C)c(OCCN2CCc3ccccc3C2)c1 | inactive | -16.4%
C[C@H](NC(=O)c1nc[nH]c1C(=O)N[C@@H](Cc1ccccc1)C(=O)OC(C)(C)C)C(=O)OCc1ccccc1 | 14.6 µM (active) | 26.3%
Oc1ccc2ccccc2c1C=Nc1ccc(N2CCOCC2)cc1 | inactive | –
N#Cc1ccccc1S(=O)(=O)N1CCN(C(=O)CN2CCCSc3ccccc32)CC1 | 2.06 µM (active) | -12.9%
O=C(COC(=O)c1ccccc1O)Nc1cccc(S(=O)(=O)N2CCCC2)c1 | 2.91 µM (active) | -0.622%
CCOc1ccccc1NC(=O)CCNC(=O)c1ccco1 | inactive | -5.71%
COC(=O)COc1nsnc1N1CCOCC1 | 5.8 µM (active) | 1.29%
Cc1cccc(NC(=O)c2cccc(N3C(=O)CCC3=O)c2)c1 | inactive | -21.8%
CC(C)CN(CC(C)C)S(=O)(=O)N1CCC(C(=O)NCc2ccco2)CC1 | inactive | -10.2%
CC(NS(=O)(=O)c1ccc(CCC(=O)NCc2cccnc2)cc1)c1ccccc1 (centres undefined) | inactive | -3.81%
COc1cccc(NC(=O)Cn2nnc(C(=O)Nc3ccccc3)c2N)c1 | inactive | -18.5%
COc1cccc(NC(=O)CSc2nnc3cc(C)nc(N)n23)c1 | inactive | -13.7%
O=C(COC(=O)CNC(=O)c1ccco1)Nc1ccc(Cl)cn1 | inactive | –
COc1ccc(N2C(=O)c3ccccc3C2=O)cc1 | inactive | 2.95%
CCN(CC)c1ccc(/C=N/N2CC(=O)NC2=S)cc1 | 0.291 µM (active) | -17.5%

Structure (SMILES) | Potency | cell number change
COC(=O)c1ccc(-c2nc(O)c(C)s2)cc1 | inactive | –
O=C(Cc1ncc(C(F)(F)F)cc1Cl)NNc1cccc(F)n1 | inactive | 2.59%
COc1cc(C(=O)Nc2ccccc2C(=O)NCc2cccnc2)cc(OC)c1OC | inactive | -22.9%
O=C(CN1CCCCC1)N1N=C(c2cccs2)CC1c1cccs1 (centres undefined) | inactive | 18.5%
CC(C(=O)Nc1ccccc1)N1CCN(C(=O)c2ccco2)CC1 (centres undefined) | inactive | 13.4%
COc1ccc(CCN(/C=C2\Sc3ccccc3C2=O)C(C)=O)cc1OC | inactive | 23.5%
CN(Cc1ccccc1)C(=O)COC(=O)c1ccc2ccccc2n1 | inactive | 15.9%
CCOc1ccccc1NS(=O)(=O)c1ccc2c(c1)n(C)c(=O)c(=O)n2C | inactive | -6.25%
CCOC(=O)C1=C(COC(=O)CCC(=O)c2ccc(C)cc2)NC(=O)NC1C (centres undefined) | inactive | 25.4%
COc1ccc(CNc2nc3ccccc3n2C)c(OC)c1 | inactive | -4.3%
COc1ccc(S(=O)(=O)NNC(=O)C2COc3ccccc3O2)cc1[N+](=O)[O-] (centres undefined) | inactive | 4.36%
COC(=O)c1ccc(NC(=O)CN2CCCC2)cc1 | inactive | -13.3%
CCc1n[nH]c(=S)n1/N=C/c1ccc(N(CC)CC)cc1 | inactive | -4.64%
COc1ccc(-c2cc(C(=O)N3CCCCCC3)c3ccccc3n2)c(OC)c1 | inactive | –
CN(Cc1c(F)cccc1Cl)C(=O)CNC(=O)c1cccs1 | inactive | -5.78%
COc1ccc(S(=O)(=O)N(CC(=O)NCc2ccco2)c2ccccc2)cc1 | inactive | –
COc1ccc(CN2CCOCCOCCN(Cc3ccc(OC)cc3)CCOCCOCC2)cc1 | inactive | 16%
COc1ccc(OCCn2ccnc2)cc1 | inactive | -2.55%
CC1CCCCN1S(=O)(=O)c1ccc2c(c1)CCN2C(=O)CCC(=O)O (centres undefined) | inactive | 10%
O=C1C(=O)N(CCCN2CCOCC2)C(c2ccc(F)cc2)/C1=C(\O)c1ccc2c(c1)OCCO2 (centres undefined) | inactive | -2.36%
COc1cc(NC(=S)N(C)CCC#N)c(OC)cc1Cl | inactive | -2.16%
O=C(CN1C(=O)/C(=C/c2ccccc2F)SC1=S)NC1C=CS(=O)(=O)C1 (centres undefined) | 16.4 µM (active) | -4.2%
N=c1c(C(=O)NCCc2ccccc2)cc2c(=O)n3ccccc3nc2n1Cc1ccco1 | 0.82 µM (active) | -1.35%
CNC(=O)c1ccccc1S(=O)(=O)c1ccccc1C#N | inactive | -5.1%
CCC(C(=O)NCc1ccco1)N(C(=O)CNS(=O)(=O)c1ccc(C)cc1)c1ccccc1F (centres undefined) | 1.16 µM (active) | 11.8%

Structure (SMILES) | Potency | cell number change
Cc1ccc(C(=O)OCC(=O)Nc2ccc3c(c2)OCO3)cc1S(=O)(=O)N1CCOCC1 | inactive | -2.32%
COCCN(C(=O)COC(=O)/C(=C/c1ccccc1)NC(C)=O)c1c(N)n(Cc2ccccc2)c(=O)[nH]c1=O | inactive | -11.6%
O=C(NCCc1ccccc1)C1CCCN1C(=O)Nc1ccc(F)cc1 (centres undefined) | inactive | -10%
Cc1cc(C)c2c(CN3CC(C)OC(C)C3)cc(=O)oc2c1C (centres undefined) | inactive | -15.5%
COc1ccc(CCNC(=O)c2cc(-c3ccccc3O)n[nH]2)cc1OC | inactive | 4.36%
NS(=O)(=O)c1cc(Cl)c(NC(=O)COC(=O)c2ccccn2)c(Cl)c1 | inactive | 16.5%
CN(C)S(=O)(=O)Nc1cccc(Br)c1 | inactive | 0.321% and 14.1%
CCOC(=O)c1cnc2c(C)c(-c3ccccc3)[nH]n2c1=O | inactive | 6.05%
O=C(NCCCN1CCCCC1)C1CCCN(c2ncnc3c2nc2n3CCCCC2)C1 (centres undefined) | 29.1 µM (active) | -4.96%
Cc1cc(C)n(CCCN2C(=O)c3cccc4cccc(c34)C2=O)n1 | inactive | –
CSC1=NCCN1C(=O)C12CC3CC(CC(C3)C1)C2 | 1.3 µM (active) | -43.3%
O=[N+]([O-])c1ccc(N2CCCCC2)cc1 | inactive | 7.1%
Cc1cc(-c2nc(C)c(C(=O)NNC(=O)NC(C)C)s2)no1 | inactive | 5.79%
O=C(c1cccs1)N1CCC(c2nc3c(nnn3Cc3cccc(Cl)c3)c(=O)[nH]2)CC1 | inactive | -4.62%
CC(=O)Nc1ccc(SCC(=O)c2ccc(Br)s2)cc1 | inactive | 5.88%
COc1ccccc1C1NC(=O)NC(C)=C1C(C)=O (centres undefined) | 14.6 µM (active) | 6.66%
CC(C)N(C)CCOC(=O)c1ccc2c(c1)OCCO2 | inactive | -0.0823%
CC(=O)c1ccc(NC(=O)/C(=C\c2cccs2)NC(=O)c2ccco2)cc1 | inactive | 17%
COc1ccc(NC(=O)/C(C#N)=C/c2cccnc2)c(OC)c1 | inactive | -14.9%
Brc1ccc(-n2cccc2/C=N/n2cnnc2)cc1 | inactive | –
O=C(Nc1cccc(F)c1)c1ccccc1 | inactive | -17.1%
Cc1cccc(N2CC(C(=O)Nc3ccccc3N3CCCC3)CC2=O)c1C (centres undefined) | inactive | –
O=C(COC(=O)C1CC1)NCc1ccccc1 | inactive | –
COC(=O)C1=CN(c2cccc(C(F)(F)F)c2)C=C(C(=O)OC)C1c1ccc(O)c(OC)c1 | inactive | -17.2%
CCOC(=O)C(NC(=O)CC)(Nc1ccccc1)C(F)(F)F (centres undefined) | inactive | -9.13%

Structure (SMILES) | Potency | cell number change
Cc1ccc(C2C(C(=O)c3ccco3)=C(O)C(=O)N2c2ncccn2)cc1 (centres undefined) | inactive | 10.6%
CCCCOC(=O)c1ccc(NC(=O)C(CCS(C)(=O)=O)NC(C)=O)cc1 (centres undefined) | inactive | 13%
COc1ccc(-n2nc(C(=O)NCC(=O)N3CCN(Cc4ccccc4)CC3)c3ccccc3c2=O)c(OC)c1 | inactive | 10.3%
Cc1nnc(SCC(=O)Nc2ccc(N3CCOCC3)cc2)n1-c1ccccc1 | inactive | -17.5%
CSCC(=O)N1CCCC(N2CCN(c3cccc(C(F)(F)F)c3)CC2)C1 (centres undefined) | 13 µM (active) | 7.35%
Cc1ccc(NC(=O)CSc2ccccc2NC(=O)c2ccccc2)cc1Cl | 20.6 µM (active) | -20%
COc1cc(CN2CCc3ccc(NC(=O)CCc4ccccc4OC)cc3C2)ccc1O | inactive | -9.87%
COC(=O)CCc1sc(Nc2ccccc2)nc1-c1ccc(OC)cc1 | inactive | -8.54%
CC(C)c1nnc(NC(=O)c2nc(S(=O)(=O)Cc3ccccc3F)ncc2Cl)s1 | 1.64 µM (active) | -17.7%
COc1ccc(Cl)cc1NC(=O)COC(=O)CNC(=O)c1ccc([N+](=O)[O-])c(C)c1 | inactive | 7.48%
O=C(/C=C/c1ccccc1)NC(NC(=S)Nc1cccc(O)c1)C(Cl)(Cl)Cl (centres undefined) | inactive | 11.8%
COc1cccc(C(=O)COc2cccc(NC(=O)c3cccc([N+](=O)[O-])c3)c2)c1 | 18.4 µM (active) | 20%
Cc1cc(O)ccc1NS(=O)(=O)c1ccc2c3c(cccc13)C(=O)N2 | 0.366 µM (active) | -0.855%
CC1(C)Cc2c(cnn2-c2ccccc2)C(NC(=O)C2(C(N)=O)CC2)C1 (centres undefined) | inactive | 8.69%
O=C(NCCc1ccccc1)C(=O)c1c(-c2ccccc2)cc2ccccn12 | inactive | -0.29%
C[C@@H](O)C1NC(=O)[C@H](CCCCN)NC(=O)c2cc([N+](=O)[O-])cc(I)c2OCC[C@@H](C(N)=O)NC1=O (some centres undefined) | inactive | -6.85%
O=C(c1cc(-c2ccc3c(c2)OCO3)on1)N1CCN(c2ccc(F)cc2)CC1 | inactive | 27.5%
CCN1CCN(Cc2ccc(OCc3ccccc3)c(OC)c2)CC1 | inactive | -5.92%
Cc1ccc(S(=O)(=O)Nc2c(O)c3ccccc3oc2=O)cc1C | inactive | 6.35%
COCCC(=O)N1CCC(Oc2ccc(C(=O)NCCc3cnn(C)c3)cc2)CC1 | inactive | 8.02%
Cc1ccc(S(=O)(=O)N(CC(=O)NC2CC2)c2ccc(C)c(Cl)c2)cc1 | inactive | –
Cc1ccc(NC(=O)CS(=O)CC(=O)N(CC(=O)NC(C)(C)C)c2cccc(C)c2C)cc1 (centres undefined) | inactive | 1.3%

From PubChem BioAssay AID2685 (National Center for Advancing Translational Sciences (NCATS), 2010)
